Values joined by “and” are separate entries in the source; they are usually repeats but may differ in a detail not shown here. Identical values can stand only once. About 83,000 compounds went through this panel and 20% of them were active in at least one assay; those are over-represented in the sample as a whole.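 Note: values are percent growth. 100 is the growth of untreated cells, values between 100 and 0 indicate rising inhibition; between -100 and 0 indicates cell death.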
Experiments:
Test in all cases: NCI-60 one-dose screen, 48 h (100 = growth as untreated, 0 = no growth, -100 = all killed)
Conditions in all cases: 10 µM unless noted; active = growth percent below 10; inactive = the rest
HCT-15 colon = tested on: HCT-15 colon
HT29 colon = tested on: HT29 colon
SNB-75 CNS = tested on: SNB-75 CNS
SNB-19 CNS = tested on: SNB-19 CNS
U251 CNS = tested on: U251 CNS
PC-3 prostate = tested on: PC-3 prostate
SK-MEL-5 melanoma = tested on: SK-MEL-5 melanoma
UACC-62 melanoma = tested on: UACC-62 melanoma
LOX IMVI melanoma = tested on: LOX IMVI melanoma
SK-MEL-28 melanoma = tested on: SK-MEL-28 melanoma

Measured: growth

O=C(CO)C(O)C(O)C(O)C(O)CO (stereo unspecified)
inactive: HCT-15 colon 103% | HT29 colon 109% | SNB-75 CNS 106% and 89.1% | SNB-19 CNS 104% and 103% | U251 CNS 95.7% and 95.4% | PC-3 prostate 101% and 96.1% | SK-MEL-5 melanoma 95.4% and 103% | UACC-62 melanoma 98.3% and 101% | LOX IMVI melanoma 103% and 98.5% | SK-MEL-28 melanoma 108% and 101%

CC(C)NC(=O)N/C=C(\C#N)C(N)=O
inactive: HCT-15 colon 101% | HT29 colon 107% | SNB-75 CNS 83.2% | SNB-19 CNS 110% | U251 CNS 114% | PC-3 prostate 94.9% | SK-MEL-5 melanoma 101% | UACC-62 melanoma 101% | LOX IMVI melanoma 97.2% | SK-MEL-28 melanoma 100%

Cl
inactive: HCT-15 colon 102% | HT29 colon 106% | SNB-75 CNS 96.9% | SNB-19 CNS 99.3% | U251 CNS 102% | PC-3 prostate 106% | SK-MEL-5 melanoma 105% | UACC-62 melanoma 105% | LOX IMVI melanoma 97% | SK-MEL-28 melanoma 136%

Nc1ccc2c(O)cc(S(=O)(=O)O)cc2c1
inactive: HCT-15 colon 104% and 105% | HT29 colon 102% and 106% | SNB-75 CNS 99.7% | SNB-19 CNS 91.6% and 104% | U251 CNS 101% | PC-3 prostate 85.5% | SK-MEL-5 melanoma 96.6% and 104% | UACC-62 melanoma 93.7% and 103% | LOX IMVI melanoma 92.8% | SK-MEL-28 melanoma 101% and 114%

CCCCCCCCCCCCCCCc1ccc(N)c(OC2OC(CO)C(O)C(O)C2O)c1 (stereo unspecified)
inactive: HCT-15 colon 98.4% | HT29 colon 103% | SNB-19 CNS 101% | U251 CNS 89.7% | PC-3 prostate 58.3% | SK-MEL-5 melanoma 111% | UACC-62 melanoma 76.3% | LOX IMVI melanoma 86.3% | SK-MEL-28 melanoma 112%

CCCCNc1ccc(Nc2ccccc2)cc1
inactive: HCT-15 colon 94.6% | HT29 colon 51.5% | SNB-75 CNS 84.2% | SNB-19 CNS 76.4% | U251 CNS 34.8% | PC-3 prostate 50.8% | SK-MEL-5 melanoma 67.3% | UACC-62 melanoma 60.6% | LOX IMVI melanoma 64.9% | SK-MEL-28 melanoma 94.9%

COc1ccc(C(=O)CC(c2ccccc2)C(C#N)c2ccccc2)cc1 (stereo unspecified)
inactive: HCT-15 colon 96.5% | HT29 colon 82.3% | SNB-75 CNS 83.8% | SNB-19 CNS 92.4% | U251 CNS 83.2% | PC-3 prostate 64.8% | SK-MEL-5 melanoma 86.6% | LOX IMVI melanoma 85.2% | SK-MEL-28 melanoma 97%

CC1CCC(C(C)C)C(NNC(N)=O)C1 (stereo unspecified)
inactive: HCT-15 colon 112% | HT29 colon 102% | SNB-75 CNS 102% | SNB-19 CNS 98.4% | U251 CNS 92.4% | PC-3 prostate 86.2% | SK-MEL-5 melanoma 102% | LOX IMVI melanoma 100% | SK-MEL-28 melanoma 120%

OCCN1CCCCCCC1
inactive: HCT-15 colon 91.4% | HT29 colon 106% | SNB-75 CNS 115% | SNB-19 CNS 101% | PC-3 prostate 93.5% | SK-MEL-5 melanoma 102% | UACC-62 melanoma 101% | LOX IMVI melanoma 103% | SK-MEL-28 melanoma 104%

O=[N+]([O-])c1cccc(SSc2cccc([N+](=O)[O-])c2)c1
inactive: HCT-15 colon 91.9% | HT29 colon 102% | SNB-75 CNS 102% | SNB-19 CNS 91.1% | U251 CNS 99.2% | PC-3 prostate 82.6% | SK-MEL-5 melanoma 99.4% | UACC-62 melanoma 94.2% | LOX IMVI melanoma 100% | SK-MEL-28 melanoma 110%

CC1CCC2(OC1)OC1CC3C4CC=C5CC(O)CCC5(C)C4CCC3(C)C1C2C (stereo unspecified)
inactive: HCT-15 colon 105% | HT29 colon 108% | SNB-75 CNS 83% | SNB-19 CNS 96.1% | U251 CNS 94.8% | PC-3 prostate 96.4% | SK-MEL-5 melanoma 105% | UACC-62 melanoma 90.6% | LOX IMVI melanoma 91.2% | SK-MEL-28 melanoma 115%

CC(C)NCC(O)c1ccc(O)c(O)c1 (stereo unspecified)
inactive: HCT-15 colon 104% and 106% and 99.5% | HT29 colon 100% and 111% | SNB-75 CNS 75.3% and 83.1% and 82.2% | SNB-19 CNS 101% and 89.5% and 93.5% | U251 CNS 98.6% and 118% and 99.2% | PC-3 prostate 93.8% and 95.8% | SK-MEL-5 melanoma 94.6% and 90.3% and 120% | UACC-62 melanoma 101% and 109% and 98.5% | LOX IMVI melanoma 94.2% and 111% and 95.4% | SK-MEL-28 melanoma 107% and 116% and 101%

— PubChem BioAssay (NCI)
